{
  "source": "PubChem BioAssay AID588342",
  "about": "(National Center for Advancing Translational Sciences (NCATS), 2011)",
  "note": "Screen size: about 360,000 compounds; about 25,000 (6.9%) were called active. Roughly 9% stayed inconclusive and do not appear here. Calls come from the whole dose curve; as a rule, active = well fitted inhibition curve with a large enough effect; inconclusive = small, poorly fitted or top-dose-only effect; inactive = flat fitted curve, though single readings scatter. The list comes from a sample in which actives are over-represented; it also holds similar structures and randomly drawn compounds. Potency is the fitted concentration of half-maximal effect.",
  "data": [
    {"target": "Luciferin 4-monooxygenase (Photinus pyralis) (UniProt P08659)", "sequence (P08659 whole entry, looked up)": "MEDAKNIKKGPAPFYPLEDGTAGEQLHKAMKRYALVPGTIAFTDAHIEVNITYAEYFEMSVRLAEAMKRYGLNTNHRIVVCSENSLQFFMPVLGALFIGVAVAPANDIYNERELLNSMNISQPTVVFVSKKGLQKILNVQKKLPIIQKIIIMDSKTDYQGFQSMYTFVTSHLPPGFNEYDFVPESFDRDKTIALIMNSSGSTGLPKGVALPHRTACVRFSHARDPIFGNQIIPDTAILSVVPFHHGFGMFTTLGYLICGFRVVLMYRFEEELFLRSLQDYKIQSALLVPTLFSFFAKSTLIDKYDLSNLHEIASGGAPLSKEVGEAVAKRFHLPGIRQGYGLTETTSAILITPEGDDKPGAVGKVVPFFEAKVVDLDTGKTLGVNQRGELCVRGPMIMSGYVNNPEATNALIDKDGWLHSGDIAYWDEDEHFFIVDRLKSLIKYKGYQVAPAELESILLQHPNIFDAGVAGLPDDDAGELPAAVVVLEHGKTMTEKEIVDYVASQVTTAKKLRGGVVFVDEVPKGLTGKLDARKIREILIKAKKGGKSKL", "assay": "qHTS profiling assay for firefly luciferase inhibitor/activator using purifed enzyme and Km concentrations of substrates (counterscreen for miR-21 project); note: nearly all actives have a fitted effect of over 55% in size;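 for activity change, negative = inhibition: plate controls were vehicle for no effect and reference inhibitor for full effect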", "conditions": "purified FLuc, luminescence inhibition; series mostly up to 57.5 µM; activity change, negative = inhibition: at the top concentration", "procedure,_shortened": "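Purified P. pyralis luciferase (10nM final) with 10uM D-luciferin and 10uM ATP (Km levels) in 50mM Tris acetate pH 7.5, 10mM Mg acetate, 0.01% Tween-20, 0.05% BSA; qHTS 6-point titration, ~60 µM downward; luminescence read.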", "values": [
      {"smiles": "CN(Cc1ccccc1)c1ccc(-c2nc(-c3ccccc3)no2)cc1[N+](=O)[O-]", "activity change, negative = inhibition": "-3.2% (inactive)"},
      {"smiles": "O=C(CN1CCN(c2ccc(O)cc2)CC1)Nc1ccc(-c2ccccc2)cc1", "activity change, negative = inhibition": "2.93% (inactive)"},
      {"smiles": "CCOC(=O)c1c(C)[nH]c(C)c1S(=O)(=O)N1CCCC(C(=O)NCc2ccccc2Cl)C1", "note": "(stereo unspecified)", "activity change, negative = inhibition": "-8.43% (inactive)"},
      {"smiles": "O=C(/C=C/c1cnc2ccccc2n1)NC1CCCCCC1", "Potency": "13.5 µM (active)"},
      {"smiles": "Cc1cccc(NC(=O)CSc2ncc(-c3ccccc3)[nH]2)c1C", "Potency": "13.5 µM (active)"},
      {"smiles": "O=C(CCn1c(=O)oc2ccccc21)Nc1ccon1", "activity change, negative = inhibition": "-14.9% (inactive)"},
      {"smiles": "Cc1cc(Cl)ccc1OCCCC(=O)NCc1ccncc1", "activity change, negative = inhibition": "-4.06% (inactive)"},
      {"smiles": "CSc1ccc(C#N)cc1NC(=O)c1cccc(Cl)c1", "activity change, negative = inhibition": "-1.26% (inactive)"},
      {"smiles": "O=C(N/N=C/c1cc2c(cc1Br)OCO2)C1COc2ccccc2O1", "note": "(stereo unspecified)", "Potency": "13.5 µM (active)"},
      {"smiles": "Cc1ccc2nc(/C(C#N)=C\\c3ccc(OC(=O)c4cccs4)cc3)[nH]c2c1", "activity change, negative = inhibition": "-3.56% (inactive)"},
      {"smiles": "C/C(=N\\NC(=O)c1ccc(NS(=O)(=O)c2cccs2)cc1)c1ccc2ccccc2c1", "Potency": "19 µM (active)"},
      {"smiles": "Cc1ccc(Cl)cc1NC(=O)CCS(=O)(=O)c1ccc(Br)s1", "activity change, negative = inhibition": "-5.76% (inactive)"},
      {"smiles": "Cc1cccnc1CCNC(=O)C1CCC(=O)N(Cc2cccc(F)c2)C1", "note": "(stereo unspecified)", "activity change, negative = inhibition": "1.04% (inactive)"},
      {"smiles": "CCOC(=O)c1cn[nH]c1NC(=S)Nc1ccccc1", "Potency": "2.13 µM (active)"},
      {"smiles": "CC1CCN(C(=O)c2ccc(CSc3ccc(Cl)cc3)cc2)CC1", "activity change, negative = inhibition": "-1.34% (inactive)"},
      {"smiles": "Cc1ccc(NC(=O)NC(C)c2c(-n3cccc3)sc(C)c2C)c(C)c1", "note": "(stereo unspecified)", "activity change, negative = inhibition": "-8.67% (inactive)"},
      {"smiles": "Cc1ccc(C(=O)COC(=O)CCN2C(=O)C3C4CCC(C4)C3C2=O)cc1C", "note": "(stereo unspecified)", "Potency": "10.7 µM (active)"},
      {"smiles": "CC(O)c1nc2ccccc2n1Cc1ccc([N+](=O)[O-])cc1", "note": "(stereo unspecified)", "activity change, negative = inhibition": "-2.35% (inactive)"},
      {"smiles": "COCCCN(C(=S)Nc1c(C)cc(C)cc1C)C(C)c1ccncc1", "note": "(stereo unspecified)", "activity change, negative = inhibition": "0.293% (inactive)"},
      {"smiles": "COc1cccc2c1cc1c(=O)n(CC(=O)N3CCN(c4ccccc4)CC3)nc(C)n12", "activity change, negative = inhibition": "-1.6% (inactive)"},
      {"smiles": "CCC(=O)N1CCc2cc(Br)cc(S(=O)(=O)CCC(=O)NCCc3ccc(OC)c(OC)c3)c21", "activity change, negative = inhibition": "-1.48% (inactive)"},
      {"smiles": "Cc1ccsc1C(=O)OCC(=O)c1cc2ccccc2o1", "Potency": "5.36 µM (active)"},
      {"smiles": "CN(C(=O)COC(=O)Cn1cnc2c1c(=O)n(C)c(=O)n2C)C1(C#N)CCCCC1", "activity change, negative = inhibition": "3.02% (inactive)"},
      {"smiles": "CCOc1ccc(-n2c(SCC(=O)NCc3ccccc3)nc3n[nH]c(C)c3c2=N)cc1", "activity change, negative = inhibition": "-0.652% (inactive)"},
      {"smiles": "O=C(NC1CC(=O)N(c2ccc(F)cc2)C1)c1ccc(S(=O)(=O)N2CCCC2)cc1", "note": "(stereo unspecified)", "activity change, negative = inhibition": "-0.932% (inactive)"},
      {"smiles": "COc1ccc2nc(Nc3nc(-c4cc5ccccc5oc4=O)cs3)sc2c1", "Potency": "0.849 µM (active)"},
      {"smiles": "COCc1nnc(NC(=O)CS(=O)(=O)Cc2ccccc2)s1", "activity change, negative = inhibition": "0.467% (inactive)"},
      {"smiles": "CN1C(=O)/C(=C/c2ccc(C(=O)NC3CCCC3)cc2)Oc2ccccc21", "activity change, negative = inhibition": "-12.8% (inactive)"},
      {"smiles": "O=C(CCNS(=O)(=O)c1ccccc1)NCCCc1ccccc1", "activity change, negative = inhibition": "-1.01% (inactive)"},
      {"smiles": "COCCN1Cc2cccc(C(=O)Nc3ccccc3OC)c2C1=O", "activity change, negative = inhibition": "-1.7% (inactive)"},
      {"smiles": "CN1CCN(S(=O)(=O)c2ccc(NC(=O)C3CCCO3)cc2)CC1", "note": "(stereo unspecified)", "activity change, negative = inhibition": "4.41% (inactive)"},
      {"smiles": "Cc1ccc(SCCC(=O)NC(C(C)C)C(C)C)cc1", "activity change, negative = inhibition": "0.134% (inactive)"},
      {"smiles": "NC(=O)Cn1cc(/C=N\\NS(=O)(=O)c2ccccc2)c2ccccc21", "activity change, negative = inhibition": "-3.8% (inactive)"},
      {"smiles": "CCc1nc2onc(C)c2c(=O)n1CC(=O)O", "activity change, negative = inhibition": "-0.818% (inactive)"},
      {"smiles": "Cc1ccc(NC(=O)c2cccnc2C(=O)Nc2ccc(C)cc2)cc1", "activity change, negative = inhibition": "-13.1% (inactive)"},
      {"smiles": "O=C(CN1CCN(C(=O)C2CCCO2)CC1)Nc1c(Cl)cccc1Cl", "note": "(stereo unspecified)", "activity change, negative = inhibition": "1.65% (inactive)"},
      {"smiles": "O=C(Nc1ccc(NC(=O)c2ccco2)c(Cl)c1)c1cccc([N+](=O)[O-])c1", "activity change, negative = inhibition": "1.09% (inactive)"},
      {"smiles": "Cc1ccccc1NC(=O)Cc1nc(COC(=O)c2cccnc2Cl)cs1", "activity change, negative = inhibition": "5.2% (inactive)"},
      {"smiles": "CC1(C)N=C(SCc2ccccc2Cl)c2ccccc2N1", "activity change, negative = inhibition": "-13.1% (inactive)"},
      {"smiles": "CN(C(=O)COc1nnc(-c2cccs2)c(-c2cccs2)n1)c1ccccc1", "activity change, negative = inhibition": "2.3% (inactive)"},
      {"smiles": "Cc1ccc(C(=O)CC2(O)C(=O)N(CCc3ccccc3)c3ccc(Br)cc32)cc1", "note": "(stereo unspecified)", "activity change, negative = inhibition": "-12.3% (inactive)"},
      {"smiles": "Brc1ccc(-c2csc(N/N=C/c3ccc4c(c3)OCO4)n2)cc1", "activity change, negative = inhibition": "-4.27% (inactive)"},
      {"smiles": "Cc1cc(C(=O)OCC(=O)Nc2ccccc2Cl)c(C)o1", "activity change, negative = inhibition": "-19.8% (inactive)"},
      {"smiles": "CCCCSc1nnc(-c2ccc(C)cc2)o1", "Potency": "2.69 µM (active)"},
      {"smiles": "CCCc1nc2c(c(=O)c3ccccc3n2C)c(=O)n1C1CCCCCC1", "activity change, negative = inhibition": "-1.97% (inactive)"},
      {"smiles": "O=c1c2cc(Br)ccc2nc(-c2cccc(Cl)c2)n1O", "activity change, negative = inhibition": "-2.13% (inactive)"},
      {"smiles": "CCNCCC(=O)N1c2ccccc2Sc2ccc(NC(=O)OCC)cc21", "activity change, negative = inhibition": "2.62% (inactive)"},
      {"smiles": "CC(C)c1ccc(NC(=O)NC2CCCCC2)cc1", "Potency": "6.75 µM (active)"},
      {"smiles": "CCCn1nnnc1NC(=O)COc1ccc(Cl)cc1C", "activity change, negative = inhibition": "-1.34% (inactive)"},
      {"smiles": "Cc1ccccc1C(=O)N(Cc1ccc(N(C)C)cc1)CC1CCCO1", "note": "(stereo unspecified)", "activity change, negative = inhibition": "0.652% (inactive)"},
      {"smiles": "O=C(C1COc2ccccc2O1)N(Cc1cccnc1)c1nc2c(F)cc(F)cc2s1", "note": "(stereo unspecified)", "activity change, negative = inhibition": "-10.3% (inactive)"}
    ]}
  ]
}
